Data reported in article PMC12136788.
In all, about 24,000 sequences were measured (“enrichment r”: median about 0.99, highest 2% from about 3.7 on). The sample as a whole holds a higher share of the highest values than the screen did.

B1: chr15:74751088:74751089:-_ENSG00000138629_ENST00000361351|perfect_dup|FALSE|FALSE (ssRNA)
RNA: GGGAGUUCUACAGUCCGACGAUCCGGGUCUGGAACAGAUUCCUGGAGCUUGCCAGCAAUAAGCUGCUUCAGAAAUGAAAUGCUAUAGCCCCCUAGGGAAUAUUCUCCCAGUUCUGUCUCUGGCAACUGAAGAAUAGAUUUUGGCAACAGAGGAUUGAGCAUCA
B2: chr2:39006174:39006175:+_ENSG00000152147_ENST00000409566|hu_mus|FALSE|FALSE (ssRNA)
RNA: GGGAGUUCUACAGUCCGACGAUCUACUCCUUCUCACAGGCUAUCACUCUCACUUCUUUAUAAACGUAAUCUUCCCAUUCUAAGGGGCUUUUCUUCAUCCAUUCGCUCAUGGUUACCAGUUGCCCAGAUUCUUUCUAGAUGACUCAACAGAGGAUUGAGCAUCA
B3: 8805033_8805153_1671_3pUTR_ENSMUSG00000021147_ENSMUST00000021572|mouse|control|control (ssRNA)
RNA: GGGAGUUCUACAGUCCGACGAUCAACUUGGAGCUAAGGAACAUCAGUGACUUAUUUUUCUUGUAACAGUGCAGGAAUAUUGAUGUUCCACCCAAUAGCUUGCCUAUCGAACCCACAGGUAAAUAGAUUGCAUAUGGGGUGGUCCAACAGAGGAUUGAGCAUCA
B4: chr2:46850943:46850944:+_ENSG00000119878_ENST00000238892|hu_hu|FALSE|FALSE (ssRNA)
RNA: GGGAGUUCUACAGUCCGACGAUCGUAGGCACAGCCCUGGCAGUAAUGAGAACCUGGUUGGUGCACAGAACUUUUACAAAUUCUACAAGUGGAGAACUUAUUCUUUCCAUAUGGAUCAAAUCUUGCUUUUUUUGAAGUCAAAGCCAACAGAGGAUUGAGCAUCA
B5: 72481967_72485090_997_CDS_ENSMUSG00000030516_ENSMUST00000102592|mouse|control|control (ssRNA)
RNA: GGGAGUUCUACAGUCCGACGAUCUGCUGCCAAACUAUCUUGUGAAAUUUCCUUUACAAAUAUAUGGCUGGCCAAUCGAAGACCAUAUUCUUCAUUUUUCCGAGACUUCACCAGUGUGACCUUGGUGGGCUUUGCGGGCUGACUCAACAGAGGAUUGAGCAUCA
B6: chr7:141438946:141438947:+_ENSG00000106028_ENST00000265304|hu_mus|hu_hu_hu_mus_True|8_98 (ssRNA)
RNA: GGGAGUUCUACAGUCCGACGAUCGACGAAAUACCUGACAGGUCUUCCUUCGAAACAUGGCUUCUGUUUUUCUUACAACCUAAUCUUUAGGCUUUUCCUAAAGGAAAGAAAGAAAAGAGAAAAAUGAGCAGGGGAUCAACUACACAACAGAGGAUUGAGCAUCA
B7: chr4:88365945:88365946:-_ENSMUSG00000070923_ENSMUST00000094993|mus_mus|motif|central (ssRNA)
RNA: GGGAGUUCUACAGUCCGACGAUCACUUGUAUAGCCAUUUACUAAACAAUAUCAAGCCAAACCAAAAAAAAAAAAGGGUCGGAGUUACCUUUUUGUCUAUUAACUGUAGCAAUAAGGAGAAACAAUACAAGGGGAUGAACAAGACAACAGAGGAUUGAGCAUCA
B8: chrX:71549400:71549401:+_ENSMUSG00000019087_ENSMUST00000019231|mus_hu|mus_mus_mus_hu_False|8_58 (ssRNA)
RNA: GGGAGUUCUACAGUCCGACGAUCGCAGUAGGAAGAGGGAAGCUCUUCAGUCCAGUGCGCUGCAGGGUGGGAAAGCACAACCUAGACCACCGUCCCACCCUCAACCCCCCCACUGGCACAGGGUCACAUCUGGGUCAUCAAAGACAACAGAGGAUUGAGCAUCA
B9: chr16:45711415:45711416:-_ENSMUSG00000022658_ENSMUST00000096057|mus_mus|FALSE|FALSE (ssRNA)
RNA: GGGAGUUCUACAGUCCGACGAUCAUUAGGAUACGUUCUGUGAGUCAAGGAGAGAAACUUUUUGGCAAAUAAAUAAAUAAAUAAUCAAACAAACCAAGACCUUAGGGCACAGGAGGUCAGAGAGGAAAGGGAGUCUUUGCAUAGCAACAGAGGAUUGAGCAUCA
B10: chrX:71549400:71549401:+_ENSMUSG00000019087_ENSMUST00000019231|mus_hu|mus_mus_mus_hu_False|8_88 (ssRNA)
RNA: GGGAGUUCUACAGUCCGACGAUCGCAGUAGGAAGAGGGAAGCUCUUCAUCCACUGUCGCUGCAGGGUGGGAAAGCAACAACACGGACACCGUCCCACCCUCAACCCCCCCACUGGCACAGGGUCACAUCUGGGUCAUCAAAGACAACAGAGGAUUGAGCAUCA
B11: chr7:97110809:97110810:-_ENSMUSG00000030619_ENSMUST00000107234|mus_mus|FALSE|FALSE (ssRNA)
RNA: GGGAGUUCUACAGUCCGACGAUCACAAGACUUGGAAAGUAUCAAAUCGCCUAACCAUCGCACACAAUCAACAUAAUUCCUAUGUAUGUCUCUGGUAGAAAAGUCAGGAAAGUGGAUUUUCUGGGAAAUAAAUGGCCUGUUAGUCAACAGAGGAUUGAGCAUCA
B12: chr10:112362727:112362728:-_ENSMUSG00000074748_ENSMUST00000099276|mus_mus|FALSE|FALSE (ssRNA)
RNA: GGGAGUUCUACAGUCCGACGAUCGAUCCCAGCAUGCGAUAAUGCCAGGUAGUGGCCCCUGGGCAUGCGAUGGUGGGAACUAAUUUACUGAAGAAAAAAGCACAAACCACAGAAAAUGUAAAGAACCCCUUCCCCCUAUACACACAACAGAGGAUUGAGCAUCA
B13: chr4:128986876:128986877:-_ENSMUSG00000057236_ENSMUST00000102598|mus_mus|motif|central (ssRNA)
RNA: GGGAGUUCUACAGUCCGACGAUCGAUGGUGAGACAGGUCAACCAAAAUGGAGAUGGCAUCAAACUAUAGUGGUCAAAGACGGACCCCUAAAAAAGCAACUUUUAUCAAGGAUUAAUUUAAUCUUAAAAACAAACACAAACUAGCAACAGAGGAUUGAGCAUCA
B14: chr18:46664354:46664355:-_ENSMUSG00000033319_ENSMUST00000036226|mus_hu|FALSE|FALSE (ssRNA)
RNA: GGGAGUUCUACAGUCCGACGAUCGGAAAAAACUGUAGUAGAAAUGGUUAGGACAAACAAUAAAGUAGAAACAGGGGGGAAACUUGAGAAGAGAAGAAAGAAGCAAGAAAAAAAGACUUUCAAUUGUAUAAAAUUCACAAACCACAACAGAGGAUUGAGCAUCA
B15: chr3:148802587:148802588:-_ENSG00000071794_ENST00000310053|hu_mus|hu_hu_hu_mus_False|18_58 (ssRNA)
RNA: GGGAGUUCUACAGUCCGACGAUCUCCAACAACUUGUCCUCUCAUAGUUCCAAAUAAAACCAAAUCUUGCUCUUCAUCACUAGUUAGGAAGUCAUCUGGAGGAAUAAUGUCUUGGAAUUCAAAACGUGGCAAGAAAGUUGAGUACAACAGAGGAUUGAGCAUCA
B16: chr11:86070927:86070928:-_ENSMUSG00000018068_ENSMUST00000018212|mus_mus|FALSE|FALSE (ssRNA)
RNA: GGGAGUUCUACAGUCCGACGAUCUGGCACCAACAGUGCCGUCGACAGAGCGAGAAUCAGAAUGGGGACACUGCAAAAAAAAAAAAAAAAGUAAAAAGGAAAGGGAAAAAAAAGGGAGAAGCAACCAGGAGAGAGGGGAAAGCACAACAGAGGAUUGAGCAUCA

target: T1, UNK ZnF1-3 (human, UniProt Q9C0B0 31-174); experiment: nsRBNS (natural sequence RNA bind-n-seq); RBNS binding buffer (assumed for nsRBNS): 25 mM Tris pH 7.5, 150 mM KCl, 3 mM MgCl2, 0.01% Triton X-100, 500 ug/ml BSA, 20 U/ml SUPERase-In, 4 C; UNK is unkempt and MSI1 is Musashi-1; names of the RNAs are library labels; protein concentration not given here; high values mean tight binding
T1 sequence: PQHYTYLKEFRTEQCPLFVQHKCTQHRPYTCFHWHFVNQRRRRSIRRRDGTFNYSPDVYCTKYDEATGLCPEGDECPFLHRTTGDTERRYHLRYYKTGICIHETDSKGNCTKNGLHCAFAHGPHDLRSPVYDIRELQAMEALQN

Row | Binder | binding signal
1 | B1 | 1.14 enrichment R
2 | B2 | 0.786 enrichment R
3 | B3 | 0.759 enrichment R
4 | B4 | 0.978 enrichment R
5 | B5 | 0.579 enrichment R
6 | B6 | 0.543 enrichment R
7 | B7 | 1.54 enrichment R
8 | B8 | 1.31 enrichment R
9 | B9 | 3.91 enrichment R
10 | B10 | 1.14 enrichment R
11 | B11 | 1.38 enrichment R
12 | B12 | 1.77 enrichment R
13 | B13 | 4.74 enrichment R
14 | B14 | 5.26 enrichment R
15 | B15 | 1.29 enrichment R
16 | B16 | 8.95 enrichment R
